Source: PubChem BioAssay (EPA / NIEHS)
Active and inactive are the calls of the source. Rule for the calls: active = hit-call score of the fitted dose curve at least 0.9, where 1 is the maximum; inactive = score below 0.9.

How the values were obtained:
[1] = read-out: Tissue Factor, F3 (gene 2152); test: BSK_CASM3C_TissueFactor: BioMAP Diversity Plus: CASM3C Assay for Tissue Factor Biomarker Activity (AID 2283052); details: primary human coronary artery smooth muscle cells; actives raise or lower the signal;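 note: cell surface tissue factor protein level read by ELISA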
[2] = read-out: Interferon-gamma inducible Protein 10 (IP10), CXCL10 (gene 3627); test: BSK_hDFCGF_IP10: BioMAP Diversity Plus: hDFCGF Assay for Interferon-gamma inducible Protein 10 (IP10) Biomarker Activity (AID 2283053); details: primary human foreskin fibroblasts; actives raise or lower the signal
In short: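 ELISA read-out of IP-10 (CXCL10) from primary human skin fibroblasts, 24 h after compound addition. Gain or loss of signal versus DMSO baseline, bidirectional curve fitting.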

[3] = read-out: Urokinase-type plasminogen activator receptor (uPAR), PLAUR (gene 5329); test: BSK_CASM3C_uPAR: BioMAP Diversity Plus: CASM3C Assay for Urokinase-type plasminogen activator receptor (uPAR) Biomarker Activity (AID 2283054); details: primary human coronary artery smooth muscle cells; actives raise or lower the signal;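 note: cell-surface uPAR protein level quantified by ELISA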
[4] = read-out: Vascular cell adhesion molecule 1 (VCAM1), VCAM1 (gene 7412); test: BSK_CASM3C_VCAM1: BioMAP Diversity Plus: CASM3C Assay for Vascular cell adhesion molecule 1 (VCAM1) Biomarker Activity (AID 2283055); details: primary human coronary artery smooth muscle cells; actives raise or lower the signal;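 note: VCAM-1 protein level quantified by ELISA on the cells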
[5] = read-out: Collagen III, COL3A1 (gene 1281); test: BSK_hDFCGF_CollagenIII: BioMAP Diversity Plus: hDFCGF Assay for Collagen III Biomarker Activity (AID 2283056); details: primary human foreskin fibroblasts; actives raise or lower the signal
In short: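 ELISA readout of Collagen III in human dermal (foreskin) fibroblasts, taken 24 h post-treatment. Gain or loss relative to DMSO vehicle fitted in both directions.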

[6] = read-out: Epidermal growth factor receptor (EGFR), EGFR (gene 1956); test: BSK_hDFCGF_EGFR: BioMAP Diversity Plus: hDFCGF Assay for Epidermal growth factor receptor (EGFR) Biomarker Activity (AID 2283057); details: primary human foreskin fibroblasts; actives raise or lower the signal
In short: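 ELISA readout of EGFR on human dermal fibroblasts (primary foreskin cells), 24 h post-dosing; bidirectional curve fit vs DMSO baseline, gain or loss of signal scored.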

[7] = read-out: Interleukin-8 (IL8), CXCL8 (gene 3576); test: BSK_hDFCGF_IL8: BioMAP Diversity Plus: hDFCGF Assay for Interleukin-8 (IL8) Biomarker Activity (AID 2283058); details: primary human foreskin fibroblasts; actives raise or lower the signal
In short: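 IL-8 levels read by ELISA at 24 hours after dosing human skin fibroblast cultures. Parallel SRB staining assessed overt cytotoxicity, and gain or loss of signal was fitted against DMSO control.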

[8] = BSK_hDFCGF_Proliferation: Cell Proliferation Assessment in the BioMAP Diversity Plus: hDFCGF Assay (AID 2283059); details: primary human foreskin fibroblasts;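 note: curves fitted for both rise and fall of signal versus DMSO baseline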
In short: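 Steps: dose primary human dermal fibroblasts (foreskin); […] fix in 10% TCA; stain with 0.1% SRB; read 560 nm; fit gain or loss of signal against DMSO.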

[9] = read-out: Macrophage colony-stimulating factor (MCSF), CSF1 (gene 1435); test: BSK_hDFCGF_MCSF: BioMAP Diversity Plus: hDFCGF Assay for Macrophage colony-stimulating factor (MCSF) Biomarker Activity (AID 2283060); details: primary human foreskin fibroblasts; actives raise or lower the signal
In short: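 M-CSF levels read by ELISA at 24 h post-dosing in human skin fibroblasts. Parallel cultures stained with SRB assessed cytotoxicity at the same time point; response fitted in both directions against the DMSO baseline.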

[10] = BSK_hDFCGF_SRB: Viability Assessment in the BioMAP Diversity Plus: hDFCGF Assay (AID 2283061); details: primary human foreskin fibroblasts;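 note: cells exposed to compound for 24 h before the read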
In short: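 Viability was read as total protein: after 10% TCA fixation, wells were stained with 0.1% sulforhodamine B and read at 560 nm. Primary human foreskin fibroblasts were dosed for 24 h, with bidirectional fitting versus DMSO.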

[11] = read-out: Monokine induced gamma interferon (MIG), CXCL9 (gene 4283); test: BSK_hDFCGF_MIG: BioMAP Diversity Plus: hDFCGF Assay for Monokine induced gamma interferon (MIG) Biomarker Activity (AID 2283063); details: primary human foreskin fibroblasts; actives raise or lower the signal
In short: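 Human primary foreskin fibroblasts in the hDFCGF system, exposed to test chemical for 24 h; MIG measured by ELISA. Bidirectional curve fitting against DMSO negative control as activity baseline.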

[12] = read-out: Matrix Metallopeptidase 1 (MMP1), MMP1 (gene 4312); test: BSK_hDFCGF_MMP1: BioMAP Diversity Plus: hDFCGF Assay for Matrix Metallopeptidase 1 (MMP1) Biomarker Activity (AID 2283064); details: primary human foreskin fibroblasts; actives raise or lower the signal
In short: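 MMP1 levels quantified by ELISA 24 h after dosing human dermal fibroblast cultures, with parallel SRB total-protein staining for overt cytotoxicity. Data fitted in both directions against DMSO baseline.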

[13] = read-out: Vascular cell adhesion molecule 1 (VCAM1), VCAM1 (gene 7412); test: BSK_hDFCGF_VCAM1: BioMAP Diversity Plus: hDFCGF Assay for Vascular cell adhesion molecule 1 (VCAM1) Biomarker Activity (AID 2283065); details: primary human foreskin fibroblasts; actives raise or lower the signal;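 for AC50: VCAM-1 protein level quantified by ELISA after 24 h chemical exposure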
In short: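 ELISA readout of VCAM-1 on human dermal fibroblast primary cultures, 24 h after chemical exposure. Gain or loss of signal fitted in both directions against DMSO baseline.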

[14] = read-out: Plasminogen activator inhibitor-1 (PAI1), SERPINE1 (gene 5054); test: BSK_hDFCGF_PAI1: BioMAP Diversity Plus: hDFCGF Assay for Plasminogen activator inhibitor-1 (PAI1) Biomarker Activity (AID 2283066); details: primary human foreskin fibroblasts; actives raise or lower the signal
In short: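 ELISA readout of PAI-1 from primary human skin fibroblast cultures, 24 h after compound addition. Gain or loss of signal was fitted bidirectionally against DMSO baseline.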

[15] = read-out: Intercellular Adhesion Molecule 1 (ICAM1), ICAM1 (gene 3383); test: BSK_KF3CT_ICAM1: BioMAP Diversity Plus: KF3CT Assay for Intercellular Adhesion Molecule 1 (ICAM1) Biomarker Activity (AID 2283067); details: primary human keratinocytes with fibroblasts; actives raise or lower the signal
In short: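 Cell-surface ICAM-1 was measured by ELISA 24 h after dosing primary human skin keratinocytes co-cultured with fibroblasts. Parallel SRB staining tracked overt cytotoxicity. Gain or loss of signal was fitted relative to DMSO.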

[16] = read-out: Interferon-gamma inducible Protein 10 (IP10), CXCL10 (gene 3627); test: BSK_KF3CT_IP10: BioMAP Diversity Plus: KF3CT Assay for Interferon-gamma inducible Protein 10 (IP10) Biomarker Activity (AID 2283068); details: primary human keratinocytes with fibroblasts; actives raise or lower the signal
In short: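 KF3CT co-culture (keratinocytes + foreskin fibroblasts), 24 h compound, IP-10 by ELISA; bidirectional fit vs DMSO baseline.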

[17] = BSK_KF3CT_SRB: Viability Assessment in the BioMAP Diversity Plus: KF3CT Assay (AID 2283069); details: primary human keratinocytes with fibroblasts;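 note: total protein by sulforhodamine B staining as a cytotoxicity measure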
In short: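 Cytotoxicity was gauged by SRB staining (0.1% SRB, 10% TCA fixation, 560 nm) of parallel cultures at 24 h. The cells were primary human skin keratinocytes co-cultured with fibroblasts, and activity was fitted in both directions against DMSO.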

[18] = read-out: Interleukin-1 alpha (IL1a), IL1A (gene 3552); test: BSK_KF3CT_IL1a: BioMAP Diversity Plus: KF3CT Assay for Interleukin-1 alpha (IL1a) Biomarker Activity (AID 2283070); details: primary human keratinocytes with fibroblasts; actives raise or lower the signal
In short: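 IL-1a was detected by ELISA 24 h after chemical treatment of a co-culture of human skin keratinocytes and foreskin fibroblasts. Gain or loss of signal was fitted against the DMSO baseline.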

[19] = read-out: TIMP metallopeptidase inhibitor 2 (TIMP2), TIMP2 (gene 7077); test: BSK_KF3CT_TIMP2: BioMAP Diversity Plus: KF3CT Assay for TIMP metallopeptidase inhibitor 2 (TIMP2) Biomarker Activity (AID 2283071); details: primary human keratinocytes with fibroblasts; actives raise or lower the signal
In short: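 ELISA readout of TIMP-2 in keratinocyte plus foreskin fibroblast co-cultures (human skin primary cells), 24 h post-dose. Gain or loss of signal fitted relative to DMSO.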

Measured: AC50

CC(C)COC(=O)CCCCC(=O)OCC(C)C
not listed: [19]
inactive: all other assays above

CCCCC(CC)COC(=O)CCCCCCCC(=O)OCC(CC)CCCC (centres undefined)
not listed: [19]
inactive: all other assays above

Cc1occc(=O)c1O
not listed: [19]
inactive: all other assays above

Oc1ccc(O)cc1
inactive: [1] | [3] | [6] | [17] | [18]
active: [2] 20.6 µM | [4] 9.44 µM | [5] 20 µM | [7] 31.5 µM | [8] 0.465 µM | [9] 11.6 µM | [10] 12 µM | [11] 18.7 µM | [12] 33 µM | [13] 13.5 µM | [14] 14.7 µM | [15] 6.66 µM | [16] 20 µM

CO[C@@H]1COCC[C@@H]1N[C@@H]1CC[C@@](C(=O)N2CCc3ncc(C(F)(F)F)cc3C2)(C(C)C)C1
inactive: all assays above

CC(C)(O)c1ccc(CNC(=O)c2cccnc2Oc2ccc(F)cc2)cc1
active: [14] 0.457 µM
inactive: all other assays above

CCCCCCCCCCCCCCCCO
active: [8] 6.73 µM | [11] 0.777 µM
inactive: all other assays above

CCCCCCCCCC[N+](C)(C)[O-]
active: [19] 0.0209 µM
inactive: all other assays above

CN(C)CCCN(C)CCCN(C)C
inactive: all assays above

CCc1cc(C2=C(C(=O)O)N(c3ccccc3C(F)(F)F)S(=O)(=O)c3ccccc32)cc2c1OCO2
active: [5] 32.5 µM | [8] 15.5 µM | [12] 19.8 µM
inactive: all other assays above

O=C(N[C@@H](c1ccccc1)[C@@H]1CCCCN1)c1cccc(C(F)(F)F)c1Cl
active: [2] 10.5 µM | [8] 28.7 µM | [14] 9.69 µM | [15] 30.7 µM | [16] 37.1 µM | [17] 30.3 µM | [19] 12.4 µM
not listed: [18]
inactive: all other assays above

O=C1NC(=O)C(c2ccccc2)(c2ccccc2)N1
not listed: [3] | [19]
inactive: all other assays above

CC(=O)S[C@H](C(=O)N[C@H]1Cc2ccccc2[C@H]2CCC[C@@H](C(=O)O)N2C1=O)C(C)C
inactive: all assays above

CCC(C)N(C)C(=O)c1cc2ccccc2c(-c2ccccc2Cl)n1 (centres undefined)
inactive: all assays above
